In general, inhibition refers to the change of the read-out against control, counted positive when it falls.

Each structure is given as a SMILES string.

Holding throughout (assay type): functional
Assay [1] has as its target Solute carrier family 2, facilitated glucose transporter member 1 (Homo sapiens) (UniProt P11166). The experiment in a line: ST_JUDE_LEISH: Cytotoxicity at 2uM final concentration against transgenic Leishmania Mexicana promastigotes LmGLUT1 that are glucose transport deficient and complemented with the human glucose transporter GLUT1. Activity is measured by DNA content using SYBR green in vitro.

Assay [2] deals with Hexose transporter 1 (Plasmodium falciparum) (UniProt O97467). The experiment in a line: ST_JUDE_LEISH: Cytotoxicity at 2uM final concentration against transgenic Leishmania Mexicana promastigotes LmPfHT that are glucose transport deficient and complemented with the Plasmodium falciparum hexose transporter. Activity is measured by DNA content using SYBR green in vitro.
Assay [3] addresses Glucose transporter (Leishmania mexicana) (UniProt O61059). The experiment in a line: ST_JUDE_LEISH: Cytotoxicity at 2uM final concentration against transgenic Leishmania Mexicana promastigotes LmGT2 that are glucose transport deficient and complemented with the L. Mexicana glucose transporter 2. Activity is measured by DNA content using SYBR green in vitro.

Solute carrier family 2, facilitated glucose transporter member 1 (Homo sapiens), sequence (P11166 whole entry): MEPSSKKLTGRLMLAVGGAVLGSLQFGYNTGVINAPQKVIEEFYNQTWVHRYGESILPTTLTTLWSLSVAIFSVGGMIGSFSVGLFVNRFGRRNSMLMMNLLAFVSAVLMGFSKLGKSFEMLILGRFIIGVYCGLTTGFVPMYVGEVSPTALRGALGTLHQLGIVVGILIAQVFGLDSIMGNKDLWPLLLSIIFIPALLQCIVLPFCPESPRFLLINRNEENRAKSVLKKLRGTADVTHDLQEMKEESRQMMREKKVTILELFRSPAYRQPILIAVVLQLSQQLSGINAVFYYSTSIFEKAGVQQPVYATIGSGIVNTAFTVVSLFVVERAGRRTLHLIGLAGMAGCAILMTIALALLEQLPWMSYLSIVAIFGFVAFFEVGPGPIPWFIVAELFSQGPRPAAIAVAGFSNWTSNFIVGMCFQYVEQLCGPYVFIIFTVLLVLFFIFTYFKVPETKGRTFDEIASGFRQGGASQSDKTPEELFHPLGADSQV

In the case of `CCc1c(CCNCCCCCCNCCc2ccc(OC)c(OC)c2C)ccc(OC)c1OC`, the inhibition in assay [1] was determined as 10.2%; in assay [2] it was 9.23%; in assay [3], 12.1%.
Taken in the same sequence, the figures for `Cc1cc(N2CCNCC2)c2cc(NC(=O)Nc3ccc(Cl)c(Cl)c3)ccc2n1` were 3.19%, 3.7% and 3.64%.
Taken in the same sequence, the figures for `O=C(Nc1ccc(Cl)c(Cl)c1)Nc1ccc2c(c1)CCNCC2` were -0.33%, 0.96% and 0.79%.
Taken in the same sequence, the figures for `C#CCCOc1ccc2ccccc2c1CNCCCCCCNCc1c(OCCC#C)ccc2ccccc12` were -1.76%, 3.36% and -0.13%.
As for `O=C(Nc1cccc(N2CCC(NCc3cnn(-c4cccc(F)c4)c3)CC2)c1)c1ccncc1`, the inhibition in assay [1] is -0.97%; in assay [2], 0.64%; in assay [3] it was -0.33%.
As for `OC(CNc1ccnc(Nc2ccc(Cl)cc2)n1)c1ccc(C(F)(F)F)cc1` (stereo unspecified), the inhibition was determined as 4.91% in assay [1], 4.91% in assay [2] and 2.64% in assay [3].
Turning to `CCN(CCCN1CCCCC1)c1cc(C)nc(Nc2ccc(C)c(F)c2)n1`, the inhibition came out at 5.07% in assay [1], 5.06% in assay [2] and 6.2% in assay [3].
The corresponding values for `O=C(NCc1ccccc1)C1Cc2c([nH]c3ccc(Br)cc23)C2(CCN(Cc3ccccc3)CC2)N1` (stereo unspecified) are 2.61%, 3.23% and 1.63%.
The corresponding values for `O=C(c1ccc(-c2cnc3[nH]cc(-c4ccc(C(=O)N5CCOCC5)cc4)c3c2)cc1)N1CCOCC1` are -0.49%, -1.48% and -1.88%.
Taken in the same sequence, the figures for `O=C(/C=C/c1ccc(Cl)c(Cl)c1)NCCCCCN1CCC(NC(=O)Nc2ccc3c(c2)OCO3)CC1` were 0.33%, 2.53% and 4.27%.
In the case of `Fc1cccc(COc2ccc(Nc3ncnc4cc(/C=C/[C@@H]5CCCN5)sc34)cc2Cl)c1`, the inhibition in assay [1] amounted to 5.81%; in assay [2] it was 0.95%; in assay [3] it was 1.52%.
Taken in the same sequence, the figures for `COc1cc(OCCCCCCON2C(=N)N=C(N)NC2(C)C)cc(OC)c1OC` were 7.66%, 8.02% and 6.93%.
The corresponding values for `COc1ccc2[nH]c(C)cc(=NN=Cc3cccc(F)c3)c2c1` are 5.17%, 5.7% and 2.61%.
The corresponding values for `CCN(CC)CCN(Cc1ccc(-c2ccc(C(F)(F)F)cc2)cc1)C(=O)Cn1c(CCc2cccc(F)c2F)nc(=O)c2ccccc21` are 1.51%, 0.95% and 1.67%.
With `CN1CCC(N(Cc2ccc(-c3ccc(C(F)(F)F)cc3)nc2)C(=O)Cn2c(CCc3cccc(F)c3F)cc(=O)c3ccccc32)CC1`, the results for the inhibition in assay [1], in assay [2] and in assay [3] were 6.73%, 6.06% and 7.68%, respectively.
On to `COc1ccc(Cl)cc1N1CCN(CCCNC(=O)c2ccc(-c3nc4cc(Cl)c(F)cc4[nH]3)cc2)CC1`, for which the figures for the inhibition in assay [1], in assay [2] and in assay [3] were 2.81%, 2.7% and 3.92%, respectively.
Taken in the same sequence, the figures for `O=C(NCCN1CCCC1)N1CCCN(c2ncnc3cc(-c4ccc(Cl)cc4)sc23)CC1` were 0.21%, 1.33% and 0.08%.
`CCOc1c(CNCCCNc2nc3ccccc3[nH]2)cc(Br)cc1OC`: the results for the inhibition in assay [1], in assay [2] and in assay [3] were 2.6%, -3.13% and 4.2%, respectively.
The corresponding values for `CCOc1ccccc1C(=O)Nc1cccc(-c2nc3ncccn3c2C)c1` are 2.41%, -0.3% and -0.34%.
Taken in the same sequence, the figures for `COCCN1CCN(Cc2ccc(-c3cccc(-c4nc5ccccc5[nH]4)c3)cc2)CC1` were -3.03%, -1.3% and -2.88%.
Taken in the same sequence, the figures for `Cc1cc(Br)cnc1CCCCNC1=NC(=O)CN1C` were 0.57%, -0.02% and 0.12%.
On to `CNC(=O)c1cc(S(=O)(=O)N2CCN(c3ccccn3)CC2)c(C)s1`, for which the inhibition in assay [1] was -1.34%; in assay [2] it was -1.2%; in assay [3] it was 1.44%.
For the compound `CCC(C)CN1CCN(c2cc(NC(=O)c3cccs3)ccn2)C(C)C1` (stereo unspecified), the figures for the inhibition in assay [1], in assay [2] and in assay [3] were -1.02%, 2.3% and 1.68%, respectively.
Taken in the same sequence, the figures for `CCOc1cc(C(=O)NCc2cccc(C(F)(F)F)c2)ccc1-c1nc2cc(Cl)ccc2[nH]1` were 2.15%, 2.24% and 1.82%.
Turning to `N#Cc1ccc(-c2ccc(C(=O)NCCCCN3CCC(c4ccncc4)CC3)cc2)cc1`, the inhibition worked out at 1.06% in assay [1], 1.16% in assay [2] and 2.75% in assay [3].
As to `Cc1cccc(CCNC(=O)c2cc(Br)cc(N3CCN(c4ccncc4)CC3)c2)c1`, the inhibition in assay [1] is 0.72%; in assay [2], 2.44%; in assay [3], 1.78%.
Taken in the same sequence, the figures for `CCc1cn2c3c(cc(C(=O)N[C@@H](Cc4ccccc4)[C@H](O)CN[C@@H](C)CC)cc13)N(C)S(=O)(=O)CC2` were 0.43%, 2.23% and -0.58%.
The corresponding values for `CCCNCc1ccc(-c2ccc(CN(CCOC)C(=O)c3ccco3)cc2)nc1` are 0.5%, 0.17% and 2.77%.
The corresponding values for `Cn1c(NC(=O)C2CCC(CNC(=O)c3ccc(O)c(-c4cccc([N+](=O)[O-])c4)c3)CC2)nc2ccccc21` (stereo unspecified) are 1.57%, 2.47% and 2.44%.
On to `CCC[C@@H]([C@@H](CC1CCCCC1)C(=O)N[C@H](C(=O)Nc1nccs1)C(C)(C)SCCOCCOCC)N(O)C=O`, for which the inhibition came to 6.4% in assay [1], 5.16% in assay [2] and 5.39% in assay [3].
Taken in the same sequence, the figures for `CS(=O)(=O)c1ccc(CCNCc2ccc(-c3ccc(CN(C(=O)c4ccc(Cl)nc4)C4CCN(Cc5ccccc5)CC4)cc3)nc2)cc1` were 4.37%, 3.39% and 1.67%.
The corresponding values for `O=c1cc(NCCCNCc2cc(C(F)(F)F)ccc2F)[nH]c2ccccc12` are 0.7%, 0.86% and 3.1%.
